Inconclusive results are not listed. Calls of active or inactive are those of the source. Calls come from the whole dose curve; as a rule, active = well fitted inhibition curve with a large enough effect; inconclusive = small, poorly fitted or top-dose-only effect, or effect the other way; inactive = flat fitted curve, though single readings scatter.
What follows are molecules tested against Ubiquitin carboxyl-terminal hydrolase 2 (Homo sapiens) (UniProt O75604) (assay: Confirmation Assay for Inhibitors of Ubiquitin-specific Protease USP2a Using CHOP2 as the Reporter). Conditions: USP2 core, Ub-CHOP2 coupled reporter fluorescence; series mostly up to 38.3 µM; activity change, negative = inhibition: at the top concentration.
Chain of Ubiquitin carboxyl-terminal hydrolase 2 (Homo sapiens) (O75604 whole entry, looked up): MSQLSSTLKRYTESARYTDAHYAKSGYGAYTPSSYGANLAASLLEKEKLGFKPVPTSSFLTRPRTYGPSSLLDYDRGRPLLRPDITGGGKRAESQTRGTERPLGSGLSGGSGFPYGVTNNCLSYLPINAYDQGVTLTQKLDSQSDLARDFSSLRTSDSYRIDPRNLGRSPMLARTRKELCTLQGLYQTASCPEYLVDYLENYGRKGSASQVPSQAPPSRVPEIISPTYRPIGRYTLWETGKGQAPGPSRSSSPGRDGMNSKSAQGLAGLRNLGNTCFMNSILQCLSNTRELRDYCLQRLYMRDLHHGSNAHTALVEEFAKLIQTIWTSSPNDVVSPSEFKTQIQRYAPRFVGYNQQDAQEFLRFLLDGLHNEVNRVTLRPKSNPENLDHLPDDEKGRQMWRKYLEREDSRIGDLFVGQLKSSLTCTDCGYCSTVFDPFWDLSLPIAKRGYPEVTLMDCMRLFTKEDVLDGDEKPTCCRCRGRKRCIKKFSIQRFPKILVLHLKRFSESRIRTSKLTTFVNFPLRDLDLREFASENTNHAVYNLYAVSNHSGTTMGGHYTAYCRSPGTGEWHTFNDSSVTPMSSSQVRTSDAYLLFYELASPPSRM
In short: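 Ub-CHOP2 cleavage coupled to reporter activation was read by fluorescence after 60 min at RT, with 25 nM final Ub-CHOP2 and substrate. Enzyme (10 nM final USP2 core) first sat 30 min with compound; data were normalized to NEM and fitted to concentration-response curves.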
Note: nearly all actives have a fitted effect of over 55% in size.
Potency is the fitted concentration of half-maximal effect.
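Throughout, for activity change, negative = inhibition: plate controls were DMSO wells for no effect and full inhibition by NEM control for full effect.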

Activity change, negative = inhibition, inactive:
Cc1ccc(NC(=O)c2cc3c(=O)oc4ccccc4c3s2)nc1 -0.826%
CC(C)OCCCNC(=O)c1c(N)n(/N=C/c2ccccn2)c2nc3ccccc3nc12 -0.772%
O=C(COC(=O)c1cccc(S(=O)(=O)N2CCc3ccccc32)c1)NC1CCS(=O)(=O)C1 (centres undefined) 2.24%
O=C1OC[C@@H]2CCCN2C(=O)[C@@H](CC(=O)N(CCO)Cc2ccccc2)C/C=C\C[C@@H]1Cc1ccc(F)cc1 2.66%
CCOC(=O)c1c(C)[nH]c(C(=O)COC(=O)CSC)c1C 2.27%
CCCn1c(NC(=O)c2ccc(Br)cc2)nc2ccccc21 -2.73%
CC(C)OCCCNC(=O)CN1C(=O)CC(C)(C)S(=O)(=O)c2ccccc21 -6.12%
CC(C)c1ccc(CCNC(=O)c2ccc([N+](=O)[O-])cc2)cc1 -1.71%
O=C(c1ccccc1)c1ccc2nc(-c3ccco3)c(-c3ccco3)nc2c1 -1.57%
COc1ccc(C(=O)COC(=O)c2ccccc2O)c(OC)c1 -16.9%
CCN1C(=O)CSc2ccc(C(=O)NC3CCCCC3)cc21 2.08%
CC(C)c1ccc(C2=C(O)c3ccccc3C(=O)C2=O)cc1 -0.0729%
COc1ccc(-c2[nH]ncc2/C=C(/C#N)C(=O)NC2CCCCC2)cc1 5.96%
CC(=O)Nc1ccc(NC(=O)C2CCCN(S(=O)(=O)c3ccc(Cl)cc3)C2)cc1 (centres undefined) 10.2%
CC(C)n1c(/C=C/[C@H](O)C[C@H](O)CC(=O)O)c(-c2ccc(F)cc2)c2ccccc21 1.97%
Nc1cc(N)nc(SCC(=O)N2CCCCC2)n1 -1.88%
c1ccc(CN2CCN(CCOCCOc3cccc4ccccc34)CC2)cc1 -13.4%
CCCNC(=O)NCc1ccc(N2CCCC2=O)cc1 -1.66%
O=C(C[n+]1cccc(C(=O)N/N=C/c2ccc(Br)cc2)c1)c1ccccc1 -1.53%
CCCCCc1ccc(OCCOCCn2c[n+](C)c3ccccc32)c(CCCCC)c1 -16.2%
CC(C)(C)c1cc(Br)ccc1OCC(=O)Nc1ncn[nH]1 1.94%
Nc1cc(=O)[nH]c(SCc2cccc(Cl)c2)n1 2.19%
COc1ccc(/C=C(\NC(=O)c2ccc(OC)c(OC)c2)C(=O)N2CCN(C)CC2)cc1 -1.18%
O=[N+]([O-])/C(C(Cl)=C(Cl)Cl)=C(\Sc1ccccc1)N1CCCCC1 -3.41%
COc1ccc(CC(NC(C)=O)C(=O)NC2CCN(c3nc(C)cc(C)c3C#N)CC2)c(OC)c1 (centres undefined) -0.456%
Cc1ccccc1[C@@H]1C(C#N)=C(N)S[C@H]1C(=O)c1ccccc1 -2.6%
CCOC(=O)c1[nH]c2ccc(OC)cc2c1NC(=O)CCN1CCCC(C)C1 (centres undefined) -2.89%
CCOC(=O)c1c(C)c(C(=O)O)n(C)c1C 7.14%
COc1ccc(NC(=O)CN(Cc2ccccc2)S(C)(=O)=O)cc1 4.08%
Cc1cc(C(=O)Nc2ccccc2N2CCOCC2)c2ccccc2n1 1.25%
CCOC(=O)N1CCN(C(=O)CN(c2ccc(Oc3ccccc3)cc2)S(C)(=O)=O)CC1 -1.27%
CCOc1ccc2[nH]c(=O)c(CN(CCc3ccccc3)C(=O)c3cnccn3)cc2c1 -3.4%
COc1ccc(C(=O)Nc2ccc(N3CCCC3)cc2)cc1OC 1.15%
COc1ccc(CC(=O)c2ccccc2C(=O)O)cc1 2.55%
CC(CN1CCCCC1)OC(=O)c1ccc(Cl)cc1 (centres undefined) 3.85%

Potency, active:
CCOC(=O)C1CCCN(C(=O)c2cc(-c3ccco3)nc3ccccc23)C1 (centres undefined) 18.5 µM
COc1ccc2[nH]c(=O)c(CN(C3CCCCC3)C(c3nnnn3Cc3ccco3)C(C)C)cc2c1 (centres undefined) 10.4 µM
O=C(Nc1ccc(N2CCCC2)cc1)c1ccc(Br)cc1 16.5 µM
COc1ccc(/C=N\NC(=O)c2cc(O)c(O)c(O)c2)cc1COc1ccc(C(=O)OCC(C)C)cc1 14.7 µM
